Compounds with a hit are over-represented: about 2% of the library has one in this group of screens.
Granule exo inh – blocks lytic granule exocytosis. TALL-104 LAMP-1 surface exposure, flow cytometry; cells stimulated with thapsigargin and PMA. actives 0.66% (n = 360,000). inhibition, % at 10 µM;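 active means inhibition above about 55%, limit read from the data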
VLA-4 inh – inhibition in a human VLA-4 binding assay; inhibition, % (about 7 µM as worked out from the volumes in the protocol); AID 2557; actives 0.2% (n = 330,000); VLA-4 expressing cells, ligand binding flow cytometry; P13612; in the data active means inhibition above about 50%
Rev-erbA mod – Rev-erb alpha (human) modulation | AID 1259318 | actives 0.79% (n = 370,000) | Rev-erbα–FITC-DNA binding, fluorescence polarization, 90 min | activity, % at 10 µM | P20393;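 active means activity above about 14%, limit read from the data; passing the limit was not always enough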;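 further: 0% = DMSO wells with 35 nM protein and 100% = DMSO wells with 750 nM protein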
Target sequence (P20393 whole entry, looked up): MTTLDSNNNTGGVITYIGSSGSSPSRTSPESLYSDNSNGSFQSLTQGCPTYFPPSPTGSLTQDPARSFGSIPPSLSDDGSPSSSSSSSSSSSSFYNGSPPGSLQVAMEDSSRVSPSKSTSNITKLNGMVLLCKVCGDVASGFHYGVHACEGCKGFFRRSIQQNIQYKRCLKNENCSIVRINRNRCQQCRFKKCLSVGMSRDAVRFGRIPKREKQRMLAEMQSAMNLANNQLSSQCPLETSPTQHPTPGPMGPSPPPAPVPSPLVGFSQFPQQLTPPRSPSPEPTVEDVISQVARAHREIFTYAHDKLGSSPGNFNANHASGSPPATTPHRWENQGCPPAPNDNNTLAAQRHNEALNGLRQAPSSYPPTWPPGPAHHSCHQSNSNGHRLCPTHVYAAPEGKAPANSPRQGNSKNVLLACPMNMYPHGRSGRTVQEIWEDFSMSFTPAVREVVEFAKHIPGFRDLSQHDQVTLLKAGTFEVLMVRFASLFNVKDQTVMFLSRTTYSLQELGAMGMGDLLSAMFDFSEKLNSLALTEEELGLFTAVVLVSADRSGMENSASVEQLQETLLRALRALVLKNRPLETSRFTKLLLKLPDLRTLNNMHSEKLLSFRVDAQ
ABCB6 inh MLPCN – inhibitors of human ABC transporter ABCB6; fluorescence ratio to DMSO, % at 10 µM; actives 0.19% (n = 360,000); Q9NP58; K562-ABCB6 porphyrin accumulation, flow cytometry, 1 h; active compounds read low;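 active means fluorescence ratio to DMSO below 75%, the collection mean minus 3 SD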;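 further: signal is porphyrin accumulated inside mitochondria; 100% equals median channel fluorescence of DMSO control wells; lower ratio means ABCB6 inhibition with less porphyrin fluorescence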
PG9 Ab binder – small molecules binding HIV-1 gp120 antibody PG9; TR-FRET gp120-PG9 antibody binding; inhibition, % at 6.7 µM; actives 0.43% (n = 360,000); AID 624416; in the data active means inhibition above about 8.5%
PG9 binder conf – confirmation of small molecules binding HIV-1 gp120 antibody PG9 | shares compounds with PG9 Ab binder | TR-FRET PG9 antibody binding, biochemical | inhibition, % at 6.7 µM | actives 90% (n = 1,500) | AID 651571; in the data active means inhibition above about 9%
PGV04 counter – binds control antibody PGV04 in PG9 binder counter-screen; shares compounds with PG9 Ab binder; inhibition, % at 6.7 µM; actives 95% (n = 1,500); TR-FRET PGV04 antibody-gp120 binding, biochemical; in the data active means inhibition above about 9.5%
PG9 bind DR – small molecules binding HIV-1 gp120 antibody PG9. shares compounds with PG9 Ab binder. TR-FRET PG9 antibody-gp120 binding inhibition. IC50, µM. 95 tested, under 10 active. AID 651848; in the data active means IC50 below about 10 µM
PGV04 DR counter – counter-screen for PG9 binders: binding to control antibody PGV04 | shares compounds with PG9 Ab binder | TR-FRET binding to control antibody PGV04 | IC50, µM | actives 20% (n = 95) | AID 651937
PG126 DR counter – counter-screen for PG9 binders: binding to control antibody PG126 | TR-FRET binding to antibody PG126, counterscreen | shares compounds with PG9 Ab binder | IC50, µM | actives 20% (n = 95)
* = called active by the depositor; i = inactive; . = not tested or not shown. Unless noted, no stated cut-off is given here; in the data, active means IC50 below about 9 µM; inactive means the rest.

SMILES	Granule exo inh	VLA-4 inh	Rev-erbA mod	ABCB6 inh MLPCN	PG9 Ab binder	PG9 binder conf	PGV04 counter	others
O=C1CSc2ccc(S(=O)(=O)N3CCN(c4ccccc4)CC3)cc2N1	0	7	-3	100	0	.	.
COc1ccc(Nc2nc(C)nc3c2oc2ccccc23)c(OC)c1	-9	-1	7	96	13*	15*	22*
Cc1ccc(C(=O)C2=C(O)C(=O)N(CC3CCCO3)C2c2ccccc2F)o1 (stereo not drawn)	-17	15	2	92	13*	23*	31*
Cc1ccc(-c2nc3ncccc3o2)cc1NC(=O)c1cccs1	-2	4	3	101	2	.	.
Cc1c(Br)c(O)c(Br)c2sc(=O)oc12	43	0	-3	101	18*	11*	21*
N=c1c2c(ccn1CCCc1ccccc1)Oc1ccc3ccccc3c1C2c1ccccc1 (stereo not drawn)	.	.	9	.	.	.	.
CCOC(=O)CSc1cc(C)nc2ccc(OC)cc12	-3	-5	-5	98	0	.	.
O=C1C(=O)N(Cc2cccnc2)C(c2cccc(Br)c2)/C1=C(/O)c1ccc2c(c1)OCO2 (stereo not drawn)	-9	4	6	97	37*	39*	46*
C#CCN1C(=O)[C@]2(NCCc3c2[nH]c2ccc(OC)cc32)c2cc(F)ccc21	.	.	5	.	.	.	.
O=C1C(=O)N(Cc2cccnc2)C(c2ccccn2)/C1=C(/O)c1ccc(Br)cc1 (stereo not drawn)	3	8	-3	102	11*	18*	23*
Cc1cccc(-c2ccc(NC(=O)C3CCN(CC4CC4)CC3)cc2)c1	4	8	2	100	-1	.	.
O=C(Nc1nc(=O)c2ccccc2s1)c1ccccc1	10	-2	23	87	29*	51*	69*
CCCC(=O)Nc1cccc(-c2nc3ccccc3o2)c1	-1	2	3	109	0	.	.
Cc1cc(SCC(=O)NC2CCCC2)nc2ccccc12	-12	6	4	95	16*	31*	44*
Cc1nn(Cc2ccccc2Cl)c2sc(C(=O)NC(C)(C)C)cc12	-2	3	2	103	1	.	.
CCOC(=O)[C@]12CCCC3=C1N(CCC3)C(=O)[C@@H](CC(=O)N1CCN(C(=O)c3ccco3)CC1)C2	.	.	3	.	.	.	.
CC(=O)Nc1cccc2cc(O)ccc12	2	.	-6	123	-1	.	.
COc1ccc(C(=O)Nc2ccccc2C(=O)N(Cc2ccco2)C(C(N)=O)C(C)C)cc1 (stereo not drawn)	6	10	24	96	9.9*	19*	16*	PG9 bind DR=>67;PGV04 DR counter=i;PG126 DR counter=>67
COc1ccc(-n2ncc3c(=O)n(CC(=O)Nc4ccc5c(c4)OCCO5)cnc32)cc1	17	0	22	90	12*	19*	23*
CC(=O)N1CCCN(C(=O)C2CCN(c3ncnc4c3sc3cccc(F)c34)CC2)CC1	.	.	6	.	.	.	.
N#CC(=C=[N-])C1=C(C#N)C(c2ccccc2F)C([n+]2ccccc2)C(O)(C2CC2)N1 (stereo not drawn)	0	6	-3	97	9.1*	16*	24*
O=C(COC(=O)c1cc(Cl)ccc1O)c1ccc2c(c1)OCO2	-10	-2	8	98	11*	10*	15*
COc1ccc(Cn2nnnc2C(c2cc3cccc(C)c3[nH]c2=O)N2CCOCC2)cc1 (stereo not drawn)	-1	8	-4	94	17*	16*	24*
CC(C)Cc1c2c([nH]c(=S)c1C#N)CCCC2	1	.	-4	96	15*	6	6
C#CCN1C(=O)[C@]2(OCCC=C[C@H]2C)c2ccccc21	.	.	7	.	0	.	.
SMILES	Granule exo inh	VLA-4 inh	Rev-erbA mod	ABCB6 inh MLPCN	PG9 Ab binder	PG9 binder conf	PGV04 counter	others
CNC(=O)/C(C#N)=C/c1c(N2CCN(c3ccc(OC)cc3)CC2)nc2c(C)cccn2c1=O	1	1	-3	97	-3	.	.
COC(=O)C[C@@H]1CC[C@@H]2[C@H](COc3ccc(NC(=O)c4ccc5c(c4)OCO5)cc3C(=O)N2C)O1	.	.	4	.	.	.	.
CC(C)(C)OC(=O)NCCc1ccccc1/C=C/S(=O)(=O)NC1CCCC1	.	.	-3	.	.	.	.
O=C(Nc1c(-c2ccc(F)cc2)nc2ncccn12)c1ccc(F)cc1	.	.	2	.	.	.	.
CCCC(=O)Nc1nnc(-c2cccc(OCC)c2)s1	-2	-22	8	92	16*	22*	39*
O=C(Nc1ccccc1-c1nnc(SCc2ccc(Cl)cc2)o1)c1ccccc1	-2	-2	-4	96	0	.	.
CC(C)(CO)Cc1cc(C(C)(C)C)c(O)c(C(C)(C)C)c1	1	9	13	93	3	.	.
COC(=O)CCC(=O)NC(=S)Nc1sc(C)c(C)c1C(N)=O	8	14	12	95	36*	33*	42*
NC(=O)CC(NC(=O)c1ccccc1)c1ccc(N2CCC(N3CCCC3)CC2)c([N+](=O)[O-])c1 (stereo not drawn)	-4	3	-4	99	1	.	.
Cc1noc(C)c1C(=O)Nc1sc2c(c1C(N)=O)CCC2	4	-2	6	94	12*	6	17*
CCN(CC)c1c2c(nc3ncnn13)CCCC2	.	.	-6	.	.	.	.
CCSc1nnc(NC(=O)COc2ccc3ccccc3c2)s1	-4	7	9	93	14*	20*	35*
CCCCNC(=O)Cc1c(OC)ccc2cc(Br)ccc12	0	-18	3	92	8.6*	17*	21*
Cc1cc2ccccc2nc1SCC(=O)NC1CCCC1	0	9	5	97	9.7*	15*	18*
COc1cccc(C2/C(=C(\O)c3ccc4c(c3)OCCO4)C(=O)C(=O)N2CCCn2ccnc2)c1 (stereo not drawn)	1	8	-7	94	12*	20*	23*
Cc1cccc(-c2nnc(SCc3cccc4ccccc34)n2-c2ccc(Cl)cc2)c1	.	.	1	.	.	.	.
COc1ccc(C(=O)COC(=O)c2ccc(-n3cnnn3)cc2)c(OC)c1	-15	16	14	102	24*	36*	44*
CCc1ccc2nc(N(CCCN(C)C)C(=O)c3ccc(S(=O)(=O)N4CCCC4)cc3)sc2c1	14	6	-2	103	-1	.	.
